This note sets out measurements from PubChem BioAssay (Tox21).

A short description of assay [1]: A CellTox Green Cytotoxicity Assay to monitor cytotoxicity in HEK293 cells - 8 hour (AID 1224884). Note: nearly all actives have a fitted effect of over 35% in size. Note: potency is the fitted concentration of half-maximal effect. The procedure, abridged: (§1)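 HEK293 cells, 600/well, were preincubated 5 hours and then exposed to compounds at 37 C for up to 40 hours. A cell-impermeant cyanine dye staining dead-cell DNA was read by fluorescence at 0, 8, 16, 24, 32 and 40 h time points.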
Assay [2] can be described thus: qHTS RealTime-Glo MT Cell Viability Assay in HepG2 cells - 16 hour (AID 1224885). Note: nearly all actives have a fitted effect of over 50% in size. Note: potency is the fitted concentration of half-maximal effect. The procedure, abridged: (§2)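 HepG2 cells (600/well) were dispensed with RealTime-Glo reagents, incubated 5 h at 37 °C, then treated with compounds in DMSO for up to 40 h. Nonlytic NanoLuc luminescence reflecting viable cells was read at each stated time point.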
For orientation: Quantitative high-throughput screening tests each substance at several concentrations.

The nature of assay [3]: qHTS RealTime-Glo MT Cell Viability Assay in HEK293 cells - 24 hour (AID 1224886). Note: nearly all actives have a fitted effect of over 50% in size. Note: potency is the fitted concentration of half-maximal effect. The procedure, abridged:
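HEK293 cells seeded with NanoLuc/prosubstrate reagent, rested 5 h at 37 C, then dosed and kept at 37 C up to 40 h. Nonlytic real-time luminescence from viable cells read at 0, 8, 16, 24, 32 and 40 h.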

A short description of assay [4]: qHTS RealTime-Glo MT Cell Viability Assay in HEK293 cells - 8 hour (AID 1224887). Note: top concentration of the series differs between compounds; nearly all actives have a fitted effect of over 50% in size. The essentials:
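600 cells/well were plated with the nonlytic NanoLuc/prosubstrate reagent, pre-incubated 5 h, then given 23 nL of compound in DMSO. Incubation at 37 C for 40 h, with luminescence from viable-cell-reduced substrate read repeatedly from 0 h.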

A short description of assay [5]: A CellTox Green Cytotoxicity Assay to monitor cytotoxicity in HEK293 cells - 16 hour (AID 1224888). Note: nearly all actives have a fitted effect of over 35% in size. The procedure, abridged: as §1
A short description of assay [6]: qHTS RealTime-Glo MT Cell Viability Assay in HepG2 cells - 0 hour (AID 1224889). Note: nearly all actives have a fitted effect of over 50% in size. Note: potency is the fitted concentration of half-maximal effect. The procedure, abridged: as §2
Assay [7] can be described thus: A CellTox Green Cytotoxicity Assay to monitor cytotoxicity in HepG2 cells - 8 hour (AID 1224890). Note: nearly all actives have a fitted effect of over 45% in size. The procedure, abridged: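 HepG2 cells, 600/well, preincubated 5 h with CellTox Green dye, then exposed to Tox21 compounds in DMSO at 37 C for up to 40 h. Dead-cell DNA fluorescence read at the indicated time point.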
The nature of assay [8]: qHTS assay to identify small molecule antagonists of the estrogen receptor alpha (ER-alpha) signaling pathway using the BG1 cell line in the presence of 0.1 nM 17-beta-estradiol - cell viability counter screen (AID 1259241). Note: nearly all actives have a fitted effect of over 40% in size. The essentials:
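Cytotoxicity counter-screen: live-cell protease activity measured by fluorescence (30 min reagent step) in the same wells. Cells were VM7Luc4E2 with endogenous ER-alpha and ERE-driven luciferase, treated 22 hr at 37C alongside 0.1 nM 17beta-estradiol final.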

Assay [9] in a line: qHTS assay to identify small molecule antagonists of the androgen receptor (AR) signaling pathway using the MDA cell line in the presence of 0.5 nM R1881 - cell viability counter screen (AID 1259242). Note: nearly all actives have a fitted effect of over 45% in size. The essentials:
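MDA-kb2 cells (MMTV-luciferase, AR/GR responsive) were treated with compounds plus 0.5 nM R1881 (final) for 16 hr at 37C, 0% CO2. Viability was then read in the same wells as live-cell protease fluorescence (CellTiter-Fluor, 30 min).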

The structures appear in SMILES notation. Several values for one entry are separate records, joined by “and”; a condition that tells them apart may be missing. Identical values can stand only once. Results filed as inconclusive are left out. The source holds several records for some structures; these can differ, active in one and inactive in another. Activity calls are given as the source filed them. Calls come from the whole dose curve; as a rule, active = well fitted curve in the direction sought with a large enough effect in the repeat runs; inconclusive = weak or mixed curves; inactive = no such curve, though single readings can be large; an effect the other way counts as inactive or inconclusive.

With `N#CS`, the Potency result in assay [1], in assay [2], in assay [3], in assay [4], in assay [5] and in [6] was “inactive” in each case. Also, the Potency result in [7], in assay [8] and in assay [9] was “inactive” throughout.

For `CCCCCCn1cc[n+](C)c1`, the Potency entry in [1], in assay [2], in assay [5], in [6], in assay [7] and in assay [8] was “inactive” throughout. Moreover, the Potency in assay [3] was 22.2 µM (active) and 14 µM (active) and 17.7 µM (active).

In the case of `CCC[N+]1(C)CCCCC1`, the Potency entry in [1], in assay [2], in assay [3], in [4], in assay [5] and in assay [6] was “inactive” each time. Further, the Potency entry in assay [7], in assay [8] and in assay [9] was “inactive” throughout.

With `CN(C)[C@@H]1C(=O)C(C(N)=O)=C(O)[C@@]2(O)C(=O)C3=C(O)c4c(O)cccc4[C@@](C)(O)[C@H]3[C@H](O)[C@@H]12`, the Potency result in [1], in [2], in assay [3], in assay [4], in assay [5] and in assay [6] was “inactive” in each case. Besides, the Potency result in assay [7], in assay [8] and in [9] was “inactive” each time.

For the compound `C[C@]12CCC(=O)C=C1CC[C@@H]1[C@@H]2CC[C@]2(C)C(=O)CC[C@@H]12`, the Potency result in assay [1], in [2], in assay [4], in assay [5], in assay [7] and in [8] was “inactive” each time. Besides, the Potency entry in assay [9] was “inactive”. The Potency in assay [3] was 27.1 µM (active) and inactive; in [6], 34.1 µM (active) and 21.9 µM (active) and inactive.

`CNC`: the Potency entry in assay [1], in [2], in assay [3], in [4], in [5] and in assay [6] was “inactive” each time. Moreover, the Potency entry in [7], in assay [8] and in assay [9] was “inactive” in each case.

On to `O=C(O)c1nc(Cl)ccc1Cl`, for which the Potency result in [1], in assay [2], in assay [3], in assay [4], in assay [5] and in [6] was “inactive” each time. Also, the Potency entry in [7], in [8] and in assay [9] was “inactive” each time.

With `O=c1[nH]c(=O)n(Cl)c(=O)n1Cl`, the Potency result in assay [1], in assay [2], in assay [3], in assay [5], in [6] and in [7] was “inactive” in each case. The Potency result in [8] and in [9] was “inactive” throughout.

`O=c1nc(O)n(Cl)c(=O)n1Cl`: the Potency entry in assay [1], in [2], in [3], in [5], in assay [6] and in assay [7] was “inactive” each time. The Potency result in assay [8] and in assay [9] was “inactive” each time.

For `Oc1cccc2cccnc12`, the Potency result in assay [1], in [4], in assay [5], in [6], in [7] and in [9] was “inactive” throughout. Also, the Potency result in assay [2] is “inactive and 3.89 µM (active)”; in [3] it was 5.49 µM (active) and inactive.

On to `CCCCCCCCn1cc[n+](C)c1`, for which the Potency entry in [1], in [2], in [5], in [6], in [7] and in assay [8] was “inactive” each time. In addition, the Potency in assay [3] was 3.86 µM (active) and 4.41 µM (active).

Regarding `CCCC[N+]1(C)CCCCC1`, in assay [1], the Potency entry is “inactive and 55.7 µM (active)”. Also, the Potency result in assay [2], in assay [3], in assay [5], in assay [6], in assay [7] and in [8] was “inactive” in each case. For the same compound, the Potency result in assay [9] was “inactive”.

`CCCCCCCCCCCCOS(=O)(=O)O`: the Potency in assay [1] is 48.3 µM (active) and inactive. For the same compound, the Potency entry in assay [2], in assay [3], in assay [4], in assay [6], in assay [7] and in assay [8] was “inactive” each time. Further, in assay [9], the Potency result is “inactive”.

Turning to `O=C(O)C(Cl)Cl`, the Potency result in assay [1], in assay [2], in assay [3], in [5], in assay [6] and in assay [7] was “inactive” throughout. The Potency entry in assay [8] and in [9] was “inactive” throughout.

Take `CC(Cl)(Cl)C(=O)O`: the Potency entry in assay [1], in [2], in [3], in assay [5], in assay [6] and in [7] was “inactive” in each case. Also, the Potency result in assay [8] and in [9] was “inactive” each time.

`COc1ccccc1N`: the Potency result in assay [1], in assay [2], in assay [3], in assay [4], in assay [5] and in assay [6] was “inactive” throughout. In addition, the Potency result in [7], in assay [8] and in assay [9] was “inactive” each time.
